The text below walks through data of PubChem BioAssay.

The nature of this assay: A549 cell viability effects, profiling panel, calcein-AM fluorescence, 48 h, basal (AID 1162). Further: test concentration not given here. The conditions noted are these: higher = more signal.
On to `O=C1C2C=CC(C(O)Cc3ccccc3)N(n3cnnc3)C2C(=O)N1Cc1ccccc1` (stereo unspecified), for which the z-score is -0.182. In the case of `Cc1ccc(S[C@]2(C(=O)NCCCN(C)C)CC(=O)N(Cc3ccccc3C(F)(F)F)[C@@H]2c2ccc(CO)cc2)cc1`, the z-score was 0.397. In the case of `COc1cc(C(O)C2C=CC3C(=O)NC(=O)C3N2Nc2ccccn2)cc(OC)c1OC` (stereo unspecified), the z-score is -0.928. With `C=CCNC(=O)[C@H]1[C@@H]2C(=O)O[C@@H](c3ccccc3)[C@@H](c3ccccc3)N2[C@@H](c2ccccc2OCCO)[C@]12C(=O)Nc1ccc(C#CCC(C(=O)OC)C(=O)OC)cc12`, the z-score is 0.246. Under `COCCOC(=O)N1C(=O)[C@@]2(c3cc(C#CCNC(N)=O)ccc31)[C@H](C(=O)N1CCN(c3ncccn3)CC1)[C@H]1C(=O)O[C@H](c3ccccc3)[C@H](c3ccccc3)N1[C@@H]2c1ccc(OCCO)cc1` stands 0.572; under `CCOC(=O)C[C@H]1[C@H](OC(=O)c2ccc(C(=O)c3ccccc3)cc2)[C@@H](NC(=O)c2ccc3ccccc3c2)c2cc(OCCCO)ccc2N1C(=O)Cc1ccc(OC)cc1`, -0.0783; under `C[C@H]1NC(=O)[C@@]23C(=O)N[C@@H](Cc4ccccc4)C2[C@H](C)[C@@]2(C)O[C@H]2C3/C=C/C/C=C\CNC(=O)[C@@H]2CCCN2C1=O` (stereo partly specified), -0.197.

Regarding `C=C(CCCC)/C(=C/C[C@@H](OC(=O)c1ccncc1)c1ccc(OCCO)cc1)c1cc(C(=O)OC)ccc1OC`, the z-score is 0.941. As to `CN1C(=O)C2C=CC(C(O)c3ccc([N+](=O)[O-])cc3)N(N3CCCCC3)C2C1=O` (stereo unspecified), the z-score was -0.234. In the case of `CC(C)C(=C=CC[C@H](O)c1ccc(OCCO)cc1)CCO`, the z-score is 0.421.

With `C[C@H]1C2[C@H](Cc3ccccc3)NC(=O)[C@]23C(=O)N[C@H](Cc2ccccc2)C(=O)N2CCC[C@H]2C(=O)NC/C=C\C/C=C/C3[C@@H]2O[C@]12C` (stereo partly specified), the z-score was 1.4. Under `CN(C)CCCCCCNC(=O)[C@H]1C[C@H]2C(=O)N[C@@H](CCCCN)C(=O)N2[C@H]1c1cccc(OCCO)c1` stands -0.214; under `C=CCC(OC(C)=O)[C@@H]1[C@@H](N(Cc2cc3ccccc3o2)C(=O)c2cccc3ccccc23)c2cc(OCCCO)ccc2N1C(=O)c1ccc(-c2ccccc2)cc1` (stereo partly specified), 0.067; under `COC(=O)[C@@]1(Cc2ccc(OC)cc2)[C@H]2c3cc(C(=O)N4CCCC4)n(Cc4ccc(O)c(OC)c4)c3C[C@H]2CN1C(=O)c1ccccc1`, -0.226. Under `COC(=O)[C@@]1(Cc2ccc(OC)cc2)[C@H]2c3cc(C(=O)N4CCCC4)n(Cc4ccc(C)c(F)c4F)c3C[C@H]2CN1C(=O)c1ccccc1` stands 0.842; under `C=CCOC(=O)[C@H]1[C@@H]2C(=O)O[C@@H](c3ccccc3)[C@@H](c3ccccc3)N2[C@@H](c2ccc(OCCOC(=O)[C@@H]3C[C@@H]4C(=O)N[C@@H](CCCCNC(C)=O)C(=O)N4[C@@H]3c3ccc(O)cc3)cc2)[C@]12C(=O)Nc1ccccc12`, -0.41. Under `COC(=O)[C@@]1(Cc2ccc(OC)cc2)[C@H]2c3cc(C(=O)N(C)C)n(Cc4ccc(S(C)(=O)=O)cc4)c3C[C@H]2CN1C(=O)c1ccccc1` stands 2.88; under `CC(C)=CCN[C@H](CO)c1ccccc1`, -0.11. For the compound `COC(=O)[C@@]1(Cc2ccc(F)cc2)[C@H]2c3cc(C(=O)N4CCCC4)n(Cc4ccc(S(C)(=O)=O)cc4)c3C[C@H]2CN1C(=O)c1ccccc1`, the z-score was 0.0676. Under `COc1ccc(C#Cc2ccc3c(c2)[C@]2(C(=O)N3)[C@H](C(=O)Nc3nc4ccccc4s3)[C@H]3C(=O)O[C@H](c4ccccc4)[C@H](c4ccccc4)N3[C@@H]2c2ccc(O)cc2)cc1` stands -0.151. For `[N-]=[N+]=Nc1ccccc1[C@H]1OC(c2ccc(OCCCO)cc2)=N[C@@]1(CCS(=O)(=O)c1ccccc1)C(N)=O`, the z-score was 0.0833. With `CC(C)c1ccc(NN2C(C(O)c3ccc(B(O)O)cc3)C=CC3C(=O)N(c4ccccc4)C(=O)C32)cc1` (stereo unspecified) the figure was -1.34; with `COC(=O)[C@@]1(Cc2ccc(F)cc2)[C@H]2c3cc(C(=O)N(C)C)n(Cc4ccccc4)c3C[C@H]2CN1C(=O)c1ccccc1`, -0.799. For the compound `[N-]=[N+]=Nc1ccccc1[C@@H]1OC(c2ccc(OCCCO)cc2)=N[C@]1(Cc1ccccc1)C(=O)N1CCOCC1`, the z-score was -0.539. Under `CN(C)C(=O)[C@]1(Cc2ccccc2N=[N+]=[N-])N=C(c2ccc(OCCCO)cc2)O[C@@H]1c1ccccc1N=[N+]=[N-]` stands 0.03. Regarding `CC(C)NC(=O)[C@@]1(c2ccc([N+](=O)[O-])cc2)CC(=O)N(C2CCCCC2)[C@@H]1c1ccc(CO)cc1I`, the z-score was 1.92. As for `COCCOC(=O)N1C(=O)[C@@]2(c3cc(C#Cc4ccc(OC)cc4)ccc31)[C@H](c1ccc(OCCO)cc1)N1[C@H](c3ccccc3)[C@H](c3ccccc3)OC(=O)[C@H]1[C@@H]2C(=O)N1CCN(c2ncccn2)CC1`, the z-score was -0.76. Under `CCC[C@@H]1C[C@@]1(CCC)[C@@H](NC(=O)c1ccccc1)c1cccc(Cl)c1` stands -0.927; under `[N-]=[N+]=Nc1ccccc1[C@H]1OC(c2ccc(OCCCO)cc2)=N[C@@]1(CCS(=O)(=O)c1ccccc1)C(=O)NCC(O)CO` (stereo partly specified), -0.0714.

`O=C1N[C@@H](Cc2ccccc2)C(=O)N2[C@@H]1C[C@@H](C(=O)O)[C@H]2c1cccc(OCCO)c1`: the z-score is 0.432. As for `COc1ccc([Si](C)(C)[C@@H]2[C@@H](CC(=O)N3CCC[C@H]3CO)O[C@]3(C(=O)N(c4ccccc4)c4ccccc43)[C@H]2C)cc1`, the z-score is 1.61.

For the compound `CC(C)N1C(=O)C[C@@](C(=O)NCC(F)(F)F)(c2ccc([N+](=O)[O-])cc2)[C@H]1c1ccc(CO)cc1`, the z-score was 1.41. With `CN1C(=O)C2C=CC(C(O)C#Cc3ccccc3)N(N3CCCCC3)C2C1=O` (stereo unspecified), the z-score is -0.388. With `C=C(C)[C@@H]1CC=C(C(O)C2C=CC3C(=O)N(C)C(=O)C3N2Nc2ccccc2)CC1` (stereo partly specified) the figure was -0.889.

Regarding `C=CCOC(=O)[C@@H]1[C@H]2C(=O)O[C@H](c3ccccc3)[C@H](c3ccccc3)N2[C@H](c2ccc(OCCOC(=O)[C@@H]3C[C@@H]4C(=O)NCC(=O)N4[C@@H]3c3ccc(O)cc3)cc2)[C@@]12C(=O)Nc1ccc(I)cc12`, the z-score is -0.814. Regarding `COC(=O)[C@@]1(Cc2ccc(OC)cc2)[C@H]2c3cc(C(=O)N(C)C)n(CCc4ccccn4)c3C[C@H]2CN1C(=O)c1ccccc1`, the z-score was -0.982.
